Measurements as given in paper PMC5913336, “True equilibrium measurement of transcription factor-DNA binding affinities using automated polarization microscopy”.

Molecular target: T1, Slp1-FL (Drosophila melanogaster, UniProt P32030)
T1 sequence: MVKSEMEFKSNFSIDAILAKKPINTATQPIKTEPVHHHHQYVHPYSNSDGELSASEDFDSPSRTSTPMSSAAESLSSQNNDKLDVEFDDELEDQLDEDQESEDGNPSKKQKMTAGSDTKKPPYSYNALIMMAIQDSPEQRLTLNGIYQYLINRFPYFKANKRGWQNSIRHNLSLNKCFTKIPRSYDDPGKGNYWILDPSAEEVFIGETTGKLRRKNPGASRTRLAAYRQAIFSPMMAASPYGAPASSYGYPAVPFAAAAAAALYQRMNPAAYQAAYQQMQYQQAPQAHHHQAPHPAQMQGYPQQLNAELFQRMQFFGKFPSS
Assay: FP; 33 mM phosphate pH 7.0, 90 mM NaCl, 0.01% Tween 20, 0.1 mM DTT, 0.5% agarose; room temperature
Settings: tags: N-GST (pGEX-6P-1, kept); dsDNA, one strand shown

| Sequence | binding signal | Kd [nM] |
| --- | --- | --- |
| ACGTGTTTACACGTA | 2.9 Kd / Kd of best base at the position | – |
| ACGTGTTTTCACTTA | 13 Kd / Kd of best base at the position | – |
| ACGTGTCTACACTTA | 22.3 Kd / Kd of best base at the position | – |
| ACGTGTTTACACTTA | – | ~17 |
| ACTTGTTTACACTTA | 1.09 Kd / Kd of best base at the position | – |
| ACGTGTTTATACTTA | 2.63 Kd / Kd of best base at the position | – |
| TCGTGTTTACACTTA | 1.19 Kd / Kd of best base at the position | – |
| ACGTGATTACACTTA | 19 Kd / Kd of best base at the position | – |
| ACGTGTTTACACTTC | 1.33 Kd / Kd of best base at the position | – |
| AGGTGTTTACACTTA | 1.71 Kd / Kd of best base at the position | – |
| ACGGGTTTACACTTA | 20.1 Kd / Kd of best base at the position | – |
| ACGTGTTTCCACTTA | 15.2 Kd / Kd of best base at the position | – |
| GCGTGTTTACACTTA | 1.21 Kd / Kd of best base at the position | – |
| ACGTGTGTACACTTA | 7.74 Kd / Kd of best base at the position | – |
| ACGTGTTTACAATTA | 2.79 Kd / Kd of best base at the position | – |
| CCGTGTTTACACTTA | 1.25 Kd / Kd of best base at the position | – |
| AAGTGTTTACACTTA | 8.32 Kd / Kd of best base at the position | – |
| ACGAGTTTACACTTA | 30.1 Kd / Kd of best base at the position | – |
| ACGTGTTTAAACTTA | 44.8 Kd / Kd of best base at the position | – |
| ACGTGTTTAGACTTA | 19.7 Kd / Kd of best base at the position | – |

| Sequence | binding signal | Kd [nM] |
| --- | --- | --- |
| ACCTGTTTACACTTA | 3.03 Kd / Kd of best base at the position | – |
| ACGCGTTTACACTTA | 14.2 Kd / Kd of best base at the position | – |
| ACGTGGTTACACTTA | 14.4 Kd / Kd of best base at the position | – |
| ACGTCTTTACACTTA | 68.8 Kd / Kd of best base at the position | – |
| ACGTGTTTACAGTTA | 2.11 Kd / Kd of best base at the position | – |
| ACGTGTTTACACTTG | 1.73 Kd / Kd of best base at the position | – |
| ACGTGTTTACACCTA | 2.68 Kd / Kd of best base at the position | – |
| ACGTATTTACACTTA | 3.26 Kd / Kd of best base at the position | – |
| ACGTGTTTACACTGA | 1.18 Kd / Kd of best base at the position | – |
| ATGTGTTTACACTTA | 1.95 Kd / Kd of best base at the position | – |
| ACGTGTTTACACTTT | 1.35 Kd / Kd of best base at the position | – |
| ACGTGTTTACGCTTA | 1.83 Kd / Kd of best base at the position | – |
| ACGTGTTTACACATA | 9.38 Kd / Kd of best base at the position | – |
| ACGTGTTTACTCTTA | 2.44 Kd / Kd of best base at the position | – |
| ACGTGTTTGCACTTA | 23.1 Kd / Kd of best base at the position | – |
| ACGTGTTAACACTTA | 14 Kd / Kd of best base at the position | – |
| ACGTGCTTACACTTA | 16.8 Kd / Kd of best base at the position | – |
| ACGTGTATACACTTA | 19.4 Kd / Kd of best base at the position | – |
| ACGTGTTGACACTTA | 5.44 Kd / Kd of best base at the position | – |
